{
  "source": "PubChem BioAssay (EPA / NIEHS)",
  "note": "Results filed as inconclusive are left out. The source made the active and inactive calls. The calls were made as follows: active = hit-call score of the fitted dose curve at least 0.9, where 1 is the maximum; inconclusive = response in the unintended direction; inactive = score below 0.9.",
  "data": [
    {"tested_on": "Sodium/Iodide Symporter (NIS), SLC5A5 (gene 6528)", "test": "CPHEA_Stoker_NIS_Inhibition_RAIU: CPHEA's Radioactive Iodide Uptake (RAIU) Assay for Sodium/Iodide Symporter (NIS) Inhibition, Stoker and Laws Labs (AID 2283841)", "protocol": "CPHEA_Stoker_NIS is a cell-based, single-readout assay that uses hNIS-HEK293T-EPA, a novel human kidney cell line expressing human NIS, with measurements taken at 2 hours after chemical dosing in a 96-well plate. This radioactive iodide uptake (RAIU) assay is used to identify inhibitors of NIS-mediated iodide uptake. A parallel cytoxicity assay (Cell Titer Glo, Promega) was also run in the same cell line.CPHEA_Stoker_NIS_Inhibition_RAIU is one of 2 assay components measured from the CPHEA_Stoker_NIS assay. It is designed to make measurements of radioactive substrate uptake to understand transporter function, as detected with 125-i signals by MicroBeta radioactivity plate reader technology.Data from the assay component CPHEA_Stoker_NIS_Inhibition_RAIU was analyzed at the endpoint, CPHEA_Stoker_NIS_Inhibition_RAIU, in the positive analysis fitting direction relative to DMSO as the negative control and baseline of activity. Measures of radioactive substrate uptake for loss-of-signal activity can be used to understand the effects on transporter function at the pathway level as they relate to the sodium-iodide symporter, gene SLC5A5. To generalize the intended target to other relatable targets, this assay endpoint is annotated to the transporter intended target family, where the subfamily is sodium-iodide symporter (NIS).\nhNIS-HEK293T-EPA cells were seeded with a MultiFlo FX dispenser (BioTek, Winooski, VT) into ScintiPlate-96 microplates (Perkin Elmer, Waltham, MA) at a density of 4.0x10^4 cells per well in 200uL growth media and incubated for 40 hours before experimentation. On day of the assay, carrier-free 125I (Perkin-Elmer, Waltham, MA; specific activity: 17.4Ci/mg) was diluted with Hanks' balanced salt solution (Sigma, St. Louis, MO) supplemented with 10mM HEPES (uptake buffer; pH 7.4) at 5uCi/mL (288pg 125I/mL uptake buffer; 2.30nM). The assay was initiated by washing cells twice with 200uL uptake buffer using a 96-well Tecan HydroSpeed plate washer (Tecan, Mannedorf, Switzerland). Uptake buffer (59.7uL) was then added back to each well. Chemical samples (350nL at 200X) were administered using the HDR tool as previously described to achieve a 1X chemical/0.5% final DMSO concentration with subsequent addition of 10uL of 125I dilution (final [125I]: 329pM; 2.88pg/well) for a final reaction volume of 70uL/well. Cells were incubated at room temperature for 2 hours and then washed twice with 200uL ice cold uptake buffer. All uptake buffer was aspirated from wells, plates were sealed, and read on a MicroBeta2 plate reader (Perkin Elmer, Waltham, MA) using a detection protocol to measure CPM corresponding to intracellular 125I concentration. Each chemical concentration (0.001, 0.01, 0.1, 1.0, 10, and 100uM) was assayed in triplicate with three independent biological replicate plates (3 sequential cell passages). Additionally, a concentration response of NaClO4 (0.001, 0.01, 0.1, 1.0, 10, and 100uM) served as a positive control inhibition curve on each RAIU assay plate. DMSO control wells were assayed on each plate as a measure of maximum iodide uptake for normalization and determination of intra- and inter-assay variation. (Toxicol In Vitro, 2017, 40:66-78).", "values": [
      {"smiles": "O=c1[nH]sc2ccccc12", "outcome": "inactive"},
      {"smiles": "CN(C[C@@H](CC[N+]12CCC(C3CCCCC3)(CC1)CC2)c1ccc(Cl)c(Cl)c1)C(=O)c1cc(C(F)(F)F)cc(C(F)(F)F)c1", "AC50": "66.3 µM (active)"},
      {"smiles": "CC(C)(C)c1cc(/C=C2\\SC(N)=NC2=O)cc(C(C)(C)C)c1O", "outcome": "inactive"},
      {"smiles": "CN(C)c1ccc(C(=C2C=CC(=[N+](C)C)C=C2)c2ccc(N(C)C)cc2)cc1", "AC50": "17.4 µM (active)"},
      {"smiles": "CC/C(=C(/CC)c1ccc(O)cc1)c1ccc(O)cc1", "outcome": "inactive"},
      {"smiles": "CC(=O)N1CCN(c2ccc(OC[C@H]3CO[C@](Cn4ccnc4)(c4ccc(Cl)cc4Cl)O3)cc2)CC1", "AC50": "50 µM (active)"},
      {"smiles": "NC(=O)c1nc(-c2cccc(-c3cc(F)ccc3OCC(F)(F)C(F)(F)F)c2)n[nH]1", "AC50": "50 µM (active)"},
      {"smiles": "Cc1c2ccccc2c(C)c2c1ccc1ccccc12", "outcome": "inactive"},
      {"smiles": "CCN(CC)C(=O)c1cc(S(=O)(=O)Cc2ccccc2)c(N2CCC(c3ccccc3)CC2)cc1N(CC)CCN(C)C", "outcome": "inactive"},
      {"smiles": "CCCCCCCCOC(=O)c1cc(O)c(O)c(O)c1", "outcome": "inactive"},
      {"smiles": "CCOC(=O)O[C@H](C)OC(=O)c1ccc2c(c1)cc(C(=O)NC1CCN(C(C)C)CC1)n2Cc1cc(-c2ccc(Cl)s2)on1", "outcome": "inactive"},
      {"smiles": "CC(C)(C)c1csc(-c2cc3cc(OCc4ccccc4CC(=O)O)ccc3o2)n1", "AC50": "50 µM (active)"},
      {"smiles": "Cc1cc2c(cc1C(F)(F)F)N(C(=O)Nc1ccc(Oc3cccnc3C)nc1)CC2", "outcome": "inactive"},
      {"smiles": "CC(C)(c1cc(Br)c(O)c(Br)c1)c1cc(Br)c(O)c(Br)c1", "AC50": "82.4 µM (active)"},
      {"smiles": "O=C(O)Cc1cc(I)c(Oc2ccc(O)c(I)c2)c(I)c1", "AC50": "88.5 µM (active)"},
      {"smiles": "Clc1cc(Cl)c2c(c1)N=C1CCCCCN1C2", "outcome": "inactive"},
      {"smiles": "O=C(Nc1ccc(Cl)cc1)Nc1ccc(Cl)c(Cl)c1", "outcome": "inactive"},
      {"smiles": "CN1C(=O)N(c2ccccc2Br)Cc2cnc(Nc3ccc4c(c3)OCC(CO)O4)nc21", "note": "(stereo not given)", "outcome": "inactive"},
      {"smiles": "CN(C)C(=O)C1(N2CCCCC2)CCN(CC[C@@]2(c3ccc(Cl)c(Cl)c3)CN(C(=O)c3ccccc3)CCO2)CC1", "outcome": "inactive"},
      {"smiles": "CCCCCCCCCCCC[N+](C)(C)C", "outcome": "inactive"},
      {"smiles": "Clc1ccccc1C(c1ccccc1)(c1ccccc1)n1ccnc1", "AC50": "50 µM (active)"},
      {"smiles": "NCc1cccc(C2CCN(C(=O)c3ccc(C#Cc4ccccc4F)o3)CC2)c1", "outcome": "inactive"},
      {"smiles": "OC12N=C(c3ccccc3)SC1Cc1cc(Cl)ccc12", "note": "(stereo not given)", "outcome": "inactive"},
      {"smiles": "COc1cc(C(=O)NC2CCN(C)CC2)ccc1Nc1ncc2c(n1)N(C1CCCC1)CC(F)(F)C(=O)N2C", "outcome": "inactive"},
      {"smiles": "O=C1c2ccccc2C(=O)N1CCc1noc(-c2ccc(CN3CCCCCC3)s2)n1", "outcome": "inactive"}
    ]}
  ]
}
